Sampled rows, rich in hits. Any-hit rate of the full collection: about 2.5%.
Pol beta inh = DNA polymerase beta (human) inhibition | P06746 | Pol beta primer extension/strand displacement, fluorescence kinetic | Potency, µM (series often up to 114 µM), for inactives: at the top dose activity change, negative = inhibition, most hits filed as inhibitors | 1.3% of 340,000 active | AID 485314; further: on the % scale 0 is the no-effect control and ±100 the full control effect
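Pol beta (10 nM) and compounds were preincubated 15 min at room temperature, then 50 nM substrate (final) started primer extension/strand displacement. Reads were taken at 0 and 10 min; concentration-response data were fitted to a four-parameter Hill equation.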
L3MBTL1 block = inhibitors of human L3MBTL1. Potency, µM (top dose mostly 57.1 µM), inactives show at the highest dose activity, negative = inhibition, most hits filed as inhibitors. AID 485360. Q9Y468. 0.66% of 230,000 active. AlphaScreen L3MBTL1–H3K9me1 peptide binding; further: on the % scale 0 is the no-effect control and ±100 the full control effect; nearly all actives have a fitted effect of over 60% in size
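First, the protein-peptide complex forms for 30 min at room temperature (L3MBTL1 50 nM, biotinylated H3K9me1 peptide 75 nM). Next, compounds are pin-transferred and incubated 30 min. Finally, AlphaScreen beads are added and read after 30 min.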
Pol kappa inh = blocks human DNA polymerase kappa activity; purified Pol kappa, fluorescent DNA synthesis assay, 10 min; Potency, µM (series often up to 107 µM), for inactives: at the top dose activity, negative = inhibition, most hits filed as inhibitors; 0.53% of 400,000 active; further: on the % scale 0 is the no-effect control and ±100 the full control effect
Target sequence (Q9UBT6 whole entry, looked up): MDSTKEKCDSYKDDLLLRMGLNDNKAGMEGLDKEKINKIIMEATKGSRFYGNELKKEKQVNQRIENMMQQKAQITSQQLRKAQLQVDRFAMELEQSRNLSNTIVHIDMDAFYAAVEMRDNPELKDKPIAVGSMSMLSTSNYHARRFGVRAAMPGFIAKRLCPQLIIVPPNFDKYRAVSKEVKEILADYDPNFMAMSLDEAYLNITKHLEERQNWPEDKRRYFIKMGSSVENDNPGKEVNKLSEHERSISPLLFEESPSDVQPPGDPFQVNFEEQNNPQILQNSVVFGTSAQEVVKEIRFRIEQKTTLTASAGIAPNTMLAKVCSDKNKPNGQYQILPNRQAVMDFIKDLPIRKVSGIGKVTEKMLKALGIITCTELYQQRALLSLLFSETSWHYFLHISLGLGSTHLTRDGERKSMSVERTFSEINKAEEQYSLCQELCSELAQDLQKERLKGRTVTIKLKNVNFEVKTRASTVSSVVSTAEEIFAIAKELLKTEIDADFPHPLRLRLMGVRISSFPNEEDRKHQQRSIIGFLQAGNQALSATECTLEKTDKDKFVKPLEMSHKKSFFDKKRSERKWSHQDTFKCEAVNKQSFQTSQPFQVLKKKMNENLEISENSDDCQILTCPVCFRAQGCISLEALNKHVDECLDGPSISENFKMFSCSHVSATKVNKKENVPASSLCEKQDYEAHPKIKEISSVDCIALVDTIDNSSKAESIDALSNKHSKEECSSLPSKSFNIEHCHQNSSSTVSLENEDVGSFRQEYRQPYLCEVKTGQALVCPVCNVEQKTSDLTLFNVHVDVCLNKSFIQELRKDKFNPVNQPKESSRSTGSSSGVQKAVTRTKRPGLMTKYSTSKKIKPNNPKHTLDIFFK
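Fluorescent qHTS in 1536-well format: enzyme (10 nM) and compound sat 15 min at room temperature before 50 nM substrate (final) was added. Signal taken at 0 and 10 min; no-enzyme buffer wells were negative controls.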
APEX1 inh = APE1 (human) endonuclease inhibition; recombinant APE1, TAMRA/BHQ-2 abasic DNA cleavage fluorescence; Potency, µM (doses to about 65.8 µM), for inactives: top-dose activity change, negative = inhibition, most hits filed as inhibitors; 0.35% of 350,000 active;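 further: plate controls were vehicle for no effect and reference inhibitor for full effect; nearly all actives have a fitted effect of over 55% in size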
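Compound pre-exposure to 0.75 nM APE1, 15 min at ambient temperature. Reaction initiated with 50 nM TAMRA/BHQ-2 THF substrate, read immediately in kinetic mode, 525 nm excitation, 598 nm emission.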
Pol iota inh = DNA polymerase iota (human) inhibition; Pol iota fluorescent replication assay, 10 min; AID 588590; 1% of 390,000 active; Potency, µM (top dose mostly 115 µM), for inactives: at the highest dose activity, negative = inhibition, actives largely listed as inhibitors
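Fluorescent replication assay read twice, at 0 min and 10 min after adding 50 nM (final) substrate. Enzyme (10 nM) and compounds were first incubated 15 min at room temperature; enzyme-free buffer wells were negative controls.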
POLH inh = inhibitors of human DNA polymerase eta | recombinant Pol eta, fluorescent DNA replication assay | Potency, µM (top dose mostly 114 µM), for inactives: at the top dose activity change, negative = inhibition, usual class: inhibitors | 1.2% of 390,000 active | AID 588591 | Q9Y253; further: on the % scale 0 is the no-effect control and ±100 the full control effect
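Fluorescent replication assay: 50 nM final substrate added after a 15 min room-temperature compound preincubation with 10 nM enzyme. Signal taken at 0 min and again at 10 min.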
* marks the source's active call; other numbers are inactive results; ? = inconclusive; · = no result given; [ ] = dose if it differs, or a comment. The call rests on the fitted dose curve; in most records, active means well fitted curve in the direction sought with a large enough effect; inconclusive means small, poorly fitted or top-dose-only effect, or another doubt; inactive means no such curve, though single readings can be large; an effect the other way counts as inactive or inconclusive. Potency means the concentration at half of the fitted maximal effect.

SMILES	Pol beta inh	L3MBTL1 block	Pol kappa inh	APEX1 inh	Pol iota inh	POLH inh
N/C(=N\OS(=O)(=O)c1ccccc1)c1ccncc1	21.7%	5.6%	1.9%	-2.8%	20µM*	-5.1%
Cc1cc(C(=O)O)ccc1-c1ccc(CO)o1	4.0%	?	-19.5%	2.4%	-14.2%	3.4%
COc1ccc(OC)c(NC(=O)CCNS(=O)(=O)c2ccc3[nH]c(=O)oc3c2)c1	2.7%	·	-32.8%	13.0%	-1.2%	?
CC(=O)N[C@@H]1C(O[C@H]2O[C@H](C(=O)O)C(O)[C@H](O)[C@H]2O)[C@H](O)[C@@H](CO)O[C@H]1O[C@@H]1C(C(=O)O)O[C@@H](O[C@H]2[C@H](O)[C@@H](CO)OC(O)[C@@H]2NC(C)=O)[C@H](O)[C@H]1O (stereo partly drawn)	·	·	-6.2%[19.4 µM]	·	·	·
O=[N+]([O-])c1ccc2c(c1)C=CC2	·	·	79.4µM*	·	79.4µM*	·
CCOc1ccc(S(=O)(=O)n2nc(C)c(S(=O)(=O)N3CCCCC3)c2C)cc1	23.9%	·	-6.4%[60.1 µM]	·	-3.8%	-11.5%
COc1ccc(N2C(=O)/C(=C\c3ccco3)N=C2SCC(=O)N(C(C)C)C(C)C)cc1Cl	56.2µM*	-13.0%	-11.2%	-1.7%	5.2%	-9.9%
COCCN(CC(=O)Nc1cc(Cl)ccc1-n1cncn1)Cc1nc2ccccc2c(=O)[nH]1	·	9.0%	11.1%	14.0%	31.7%	-15.2%
COc1cccc(/C=C2/SC(=S)N(CCCC(=O)Nc3ccc(O)cc3)C2=O)c1	-7.0%	·	-7.2%	30.5%	6.8%	5.1%
COc1ccc(NC(=O)c2ccc(Cl)nc2)cc1S(=O)(=O)N1CCOCC1	·	-5.3%	-14.1%	14.5%	?	-13.5%
COc1ccc(Nc2c3ccccc3nc3ccccc23)cc1	?	·	-19.5%	-35.0%	?	-0.9%
Cc1ccc(Nc2nnc(SCC(=O)NCc3ccco3)s2)cc1	10µM*	?	?	-2.6%	-20.6%	?
Nn1c(-c2ccccc2)nc2ccccc2c1=O	8.4%	6.4%	4.2%	-6.6%	33.1%	-5.0%
C#CCOCCOCCOCCNc1nc(N2CCN(C(=O)[C@H](CCC(=O)O)n3cc(C(N)[C@H](C)CC)nn3)CC2)nc(N2CCN(C(=O)[C@H](CCC(=O)O)n3cc(C(N)[C@H](C)CC)nn3)CC2)n1 (stereo partly drawn)	2.4%	-2.4%	-54.1%	2.4%	?	25.1µM*
CN(Cc1ccccc1)S(=O)(=O)c1ccc2[nH]c3c(c2c1)CCCCC3	-19.5%	·	0.9%	·	?	-6.9%
COCCn1nnnc1C(c1cc2cc(OC)c(OC)cc2[nH]c1=O)N1CCN(c2ccc(O)cc2)CC1 (stereo not drawn)	-3.2%	31.6%	-26.9%	3.0%	44.7µM*	-8.9%
CC(=O)c1ccc(N2CCN(c3ncnc4c3c(-c3ccccc3)cn4-c3cccc(C)c3)CC2)cc1	4.9%	·	-14.8%[60.1 µM]	·	1.0%	-13.6%
O=C(Cc1cccs1)Nc1nnc(Cc2ccc(F)cc2)s1	39.8µM*	·	·	1.7%	·	·
OCC[C@@H]1C[C@H](O)[C@@H](O)[C@]2(OCCc3cc(C(F)(F)F)ccc32)O1	·	·	·	·	·	0.9%
Cc1ccc2cccc(S(=O)(=O)Nc3ccc4c(c3)OCO4)c2n1	44.7µM*	15.3%[11.4 µM]	-23.6%	?	?	?
O=C(CSc1nnc(-c2ccco2)o1)c1ccccc1	39.8µM*	?	-10.0%	-0.6%	-7.5%	5.1%
O=C1Nc2ccc(I)cc2C1=Cc1cc(Br)c(O)c(Br)c1	·	·	?	·	44.7µM*	·
CCC(NS(=O)(=O)c1ccc(C)cc1)C(=O)N1CCOCCOCCOCCOCC1 (stereo not drawn)	-2.5%	·	-11.1%	48.8%	98.2%	-23.2%
O=S(=O)(Nc1cc2nc3ccccc3nc2n1Cc1ccccc1)c1ccc(Cl)cc1	?	3.98µM*	-34.1%	0.8%	10µM*	79.4µM*
COc1ccc(-c2cc(-c3ccccc3)c(C#N)c(SCC(=O)O)n2)cc1	·	·	1.1%	·	-14.0%	-13.7%
CCC1Sc2ccccc2N(CC(=O)NCc2ccc(C)cc2)C1=O (stereo not drawn)	11.5%	·	-1.1%[60.1 µM]	·	20.1%	-0.2%

From PubChem BioAssay
